Test results from PubChem BioAssay (NCI).
The panel holds about 83,000 compounds, 20% with a hit somewhere; the sample as a whole holds those more often.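 A percent growth of 40 corresponds to 60% growth inhibition; 0 means no net growth; -100 means all cells died. Active threshold: below 10.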 A number with no mark means an inactive call. Active and inactive are the calls of the source.

Legend:
Assay in all cases: NCI-60 one-dose screen, 48 h (100 = growth as untreated, 0 = no growth, -100 = all killed)
Conditions in all cases: 10 µM
HT29 colon = system: HT29 colon
SNB-75 CNS = system: SNB-75 CNS
SNB-19 CNS = system: SNB-19 CNS
U251 CNS = system: U251 CNS
PC-3 prostate = system: PC-3 prostate
SK-MEL-5 melanoma = system: SK-MEL-5 melanoma
UACC-62 melanoma = system: UACC-62 melanoma
LOX IMVI melanoma = system: LOX IMVI melanoma
SK-MEL-28 melanoma = system: SK-MEL-28 melanoma
SK-MEL-2 melanoma = system: SK-MEL-2 melanoma
SN12C renal = system: SN12C renal
UO-31 renal = system: UO-31 renal
TK-10 renal = system: TK-10 renal
ACHN renal = system: ACHN renal
CAKI-1 renal = system: CAKI-1 renal
A498 renal = system: A498 renal
MOLT-4 leukemia = system: MOLT-4 leukemia
SR leukemia = system: SR leukemia
CCRF-CEM leukemia = system: CCRF-CEM leukemia

Compound | growth (HT29 colon) | growth (SNB-75 CNS) | growth (SNB-19 CNS) | growth (U251 CNS) | growth (PC-3 prostate) | growth (SK-MEL-5 melanoma) | growth (UACC-62 melanoma) | growth (LOX IMVI melanoma) | growth (SK-MEL-28 melanoma) | growth (SK-MEL-2 melanoma) | growth (SN12C renal) | growth (UO-31 renal) | growth (TK-10 renal) | growth (ACHN renal) | growth (CAKI-1 renal) | growth (A498 renal) | growth (MOLT-4 leukemia) | growth (SR leukemia) | growth (CCRF-CEM leukemia)
Cc1cc2c(C)c3cc(C)c(N)cc3nc2cc1N | -25.5% (active) | 21.8% | 18.3% | 14.9% | 7.77% (active) | 19.8% | 24.2% | 4.46% (active) | 38.9% | -18.1% (active) | 12.5% | 7.87% (active) | -4.14% (active) | 9.76% (active) | 14.8% | -5.82% (active) | -7.23% (active) | -24.3% (active) | 
O=C1Nc2ccc(Cl)cc2/C1=C\c1c(-c2ccc(Cl)cc2)nc2sc(C3CC3)nn12 | 61.8% | 11.3% | 74.3% | 52.6% | 75.6% | 72% | 38.4% | 26% | 46% | 103% | 75.7% | 63.7% | 52.9% | 44.4% | 45.7% | 14.9% |  | 44.2% | 93.6%
COc1cc(-c2cc(/C=C3\C(=O)Nc4ccc(Cl)cc43)[nH]n2)cc(OC)c1OC | 24.2% | -5.13% (active) | 49.9% | 32.1% | -13.2% (active) | -68.8% (active) | -59.6% (active) | 5.85% (active) | -1.56% (active) | -19.1% (active) | 7% (active) | 9.62% (active) | 27.5% | 23.9% | 17.5% | 41.1% | -4.3% (active) | 20.4% | 
c1ccc(CSc2nnc3c4c5c(sc4nc(-c4cccnc4)n23)CCCCCC5)cc1 | 22.4% | 74.1% | 46.5% | 16.8% | 9.01% (active) | -46% (active) | 34.9% | 60.1% | 49.2% | 16.5% | 56.5% | 94.8% | 72.2% | 73.7% | 71.6% | 58.5% |  | 46.5% | 25.2%
CCOC1(OCC)OC(c2ccccc2)=C(C#N)C(/C=C\c2ccccc2)C1(OCC)OCC (stereo not drawn) | 69.6% | 86.6% | 89.8% | 77.4% | 54.9% | 95.5% | 80.1% | 79% | 99.8% | 95.3% | 81.3% | 74% | 97.1% | 83.5% | 84.8% | 83.7% | 81.7% | 52.8% | 79.1%
COc1ccc(/C=C2/CN(C(=O)c3ccccc3F)C/C(=C\c3ccc(OC)cc3)C2=O)cc1 | -82.5% (active) | 68.9% | 77% | 9.44% (active) | 52% | 48.6% | 56.5% | -54.5% (active) | 69.4% | 94.1% | 65.7% | 46.1% | 130% | 65.2% | 67.6% | 122% | 23.5% | -23.2% (active) | 4.22% (active)
C#Cc1ccc(-n2c(/C=C/c3ccc(C(F)(F)F)cc3)nc3ncccc3c2=O)cc1 | 0.334% (active) | 25.7% | 68% | 39.2% | 29.4% | -73.6% (active) | 17% | -18% (active) | 33.3% | -37.1% (active) | 26.6% | 11.6% | 11.4% | 19% | 14.9% | 43.7% | 10.2% | 0.507% (active) | 3.18% (active)
COc1ccccc1CNCCCN1C(=O)c2ccc3c4c(ccc(c24)C1=O)C(=O)N(CCCN)C3=O | -51.1% (active) | 39.3% | -5.76% (active) | -46.6% (active) | -8.32% (active) | -97.5% (active) | -90.2% (active) | -61% (active) | 5.1% (active) | -57.3% (active) | -89% (active) | -20.8% (active) | -3.35% (active) | 2.62% (active) | 31.3% | -0.046% (active) |  | 5.24% (active) | -10.4% (active)
O=S(=O)(Nc1ccccn1)c1ccc(N=Nc2ccc(O)c3ncccc23)cc1 | 79.5% | -6.04% (active) | 12% | 0.16% (active) | -5.46% (active) | -4.96% (active) | -4.64% (active) | 13.7% | 33.9% | -30.1% (active) | 5.49% (active) | -24.1% (active) | -1.22% (active) | -1.83% (active) | -4.15% (active) | -11.5% (active) | 4.77% (active) | 0.457% (active) | 7.55% (active)
O=C(C[P+](c1ccccc1)(c1ccccc1)c1ccccc1)C[P+](c1ccccc1)(c1ccccc1)c1ccccc1 | -77.3% (active) | -22.6% (active) | 20.3% | -91.8% (active) | -77.7% (active) | -88.9% (active) | -79.6% (active) | -87.2% (active) | -42% (active) | -79.8% (active) | -45.9% (active) | -98.2% (active) | -94.1% (active) | -99.4% (active) | -96.1% (active) | -93.8% (active) | -28.9% (active) | -19.6% (active) | -24% (active)
O=C1/C(=C\c2ccc(F)cc2)CN(C(=O)c2ccccc2)C/C1=C\c1ccc(F)cc1 | -50.9% (active) | 48.1% | 61.3% | -25% (active) | 22.1% | 34.3% | 4.27% (active) | -55.9% (active) | 34.8% | 54.8% | 14.1% | 38.7% | 79.7% | 24.3% | 21.3% | 52.3% | 4.36% (active) | -15.1% (active) | 
CCOC(=O)N1C=CC2C=CC1C1C=CC=CC2N1C(=O)OCC (stereo not drawn) | 94.8% | 80.4% | 94.1% | 93.5% | 90.1% | 84.1% | 91.6% | 102% | 87.8% | 90.9% | 99.3% | 83.4% | 111% | 101% | 84.5% | 89.7% | 95.5% |  | 
O=C1/C(=C\c2ccc(Cl)cc2)CN(C(=O)c2ccccc2)C/C1=C\c1ccc(Cl)cc1 | -84.9% (active) | 51.4% | 68.2% | -74% (active) | 25.8% | 66.8% | 34.6% | -51.8% (active) | 59.7% | 87.1% | 36.8% | 2.38% (active) | 94.7% | 47.4% | 32.4% | 84.2% | 21.5% | -20.1% (active) | 11.2%
COc1cc(Cl)cc(-c2nn(-c3cccc(NC(=O)Nc4cc(C(F)(F)F)cc(C(F)(F)F)c4)c3)cc2-c2ccncc2)c1 | 3.93% (active) | 11.3% | 26.1% | -58% (active) | -6.27% (active) | -79.4% (active) | -21.2% (active) | -24% (active) | 6.55% (active) | -38.1% (active) | 9.32% (active) | -0.18% (active) | 30.3% | 10.3% | 8.99% (active) | -21.6% (active) | -24.6% (active) | -37.9% (active) | -22% (active)
CCCCCCCC(C)NCCO (stereo not drawn) | 103% | 99.4% | 109% | 108% | 105% | 101% | 113% | 92.8% | 112% | 106% | 112% | 80.8% | 105% | 117% | 97.1% | 104% | 99.6% | 108% | 
COc1ccc(-c2nc3sc(-c4ccc(OC)cc4)c(-c4ccc(OC)cc4)n3c2/C=C/c2ccc(C(C)C)cc2)cc1 | 92.5% | 55.9% | 103% | 102% | 79.4% | 99.9% | 86.9% | 98.6% | 100% | 84.3% | 99.2% | 83.6% | 97.7% | 97.9% | 82.2% | 99.1% |  | 97.4% | 96%
N=C(N)c1ccc(-c2ccc(-c3ccccc3)o2)nc1 | 19.3% | 38.5% | 82.7% | 83.6% | 71.7% | 86.1% | 103% | 83.4% | 96.2% | 109% | 86.6% | 65.7% | 111% | 92.4% | 83.8% | 45.7% | 60% | 55.6% | 82.5%
